Screening results from PubChem BioAssay.
Nrf2 ARE act – qHTS of Nrf2 Activators | AREc32 ARE-luciferase reporter (MCF7-derived line), luminescence, 24 h | Potency, µM (top dose mostly 46.1 µM), inactives show at the top dose activation, actives largely listed as activators | hit rate 0.31% among 410,000 | AID 624171, 2012; note: potency is the fitted concentration of half-maximal effect; % of control where 0% means no effect; nearly all actives have a fitted effect of over 65% in size
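Reporter line AREc32 (ARE-Fluc), seeded overnight in OPTI-MEM with 5% FBS; compound pin-transferred, 24 hr at 37 deg C, 5% CO2; luminescent read-out.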
miR-21 reporter – qHTS Assay for Modulators of miRNAs and/orActivators of miR-21; 340,000 tested, under 10 active; HeLa miR-21 FLuc reporter, luciferase, 48 h; Potency, µM (highest dose often 38.3 µM), inactives show at the top dose activity change, positive = activation, hits mostly activators;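 note: % of control where 0% means no effect; miR-21 action dims this reporter so a rising signal means less miR-21 action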
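HeLa cells stably expressing CMV-driven firefly luciferase with a downstream miR-21 binding sequence, endogenously expressing miR-21, were treated with titrations (up to about 40uM final) for 48 hours at 37 degree Celsius. Luciferase luminescence was read after lysis.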
B2AR arrestin – qHTS assay of beta-arrestin-biased ligands of beta2-adrenergic receptor | hit rate 0.02% among 330,000 | beta-arrestin recruitment to beta2AR, cell-based reporter | Potency, µM (doses to about 46.1 µM), without a hit: at the highest dose activation, most hits filed as activators | Beta-2 adrenergic receptor (Homo sapiens), P07550;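 note: potency is the fitted concentration of half-maximal effect; 0% = DMSO controls and full agonism = EC100 isoproterenol or metaproterenol; nearly all actives have a fitted effect of over 65% in size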
Target sequence (P07550 whole entry, looked up): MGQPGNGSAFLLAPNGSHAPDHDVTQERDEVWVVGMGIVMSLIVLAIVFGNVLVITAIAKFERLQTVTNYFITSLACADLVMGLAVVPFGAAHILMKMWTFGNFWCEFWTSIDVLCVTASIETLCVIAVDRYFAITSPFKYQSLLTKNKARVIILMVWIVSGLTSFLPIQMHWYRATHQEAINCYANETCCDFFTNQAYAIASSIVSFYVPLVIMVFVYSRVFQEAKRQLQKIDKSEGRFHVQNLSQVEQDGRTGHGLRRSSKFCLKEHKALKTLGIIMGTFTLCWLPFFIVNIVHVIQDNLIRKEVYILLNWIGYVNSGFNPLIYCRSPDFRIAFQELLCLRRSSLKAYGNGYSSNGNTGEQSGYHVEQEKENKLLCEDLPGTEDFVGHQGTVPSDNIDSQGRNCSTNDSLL
A549 viability – Nrf2 qHTS screen for inhibitors: counterscreen for cytotoxicity | A549 ARE-Fluc cells, CellTiter-Fluor viability, 18-24 h | Potency, µM (highest dose often 46 µM), inactives show top-dose activity change, negative = cytotoxicity, actives largely listed as inhibitors | hit rate 0.16% among 390,000 | AID 504648, 2011; note: potency is the fitted concentration of half-maximal effect; % is set by controls: 0 for no effect and ±100 for the full control effect
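A549 ARE_Fluc cells in 5% FBS OPTI-MEM were exposed to compounds in concentration-response for 18-24 h at 37 deg C. Viability was read by CellTiter-Fluor fluorescence (Ex 405/Em 525) after 30 min, before the luciferase read.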
Nrf2 inh – Nrf2 qHTS screen for inhibitors | A549 ARE-Fluc reporter, luciferase luminescence, 18-24 h | Potency, µM (top dose mostly 46 µM), for the others: at the top dose activity change, negative = inhibition, most hits filed as inhibitors | hit rate 2.1% among 360,000 | AID 504444, 2011; note: potency is the fitted concentration of half-maximal effect; % is set by controls: 0 for no effect and ±100 for the full control effect; nearly all actives have a fitted effect of over 60% in size
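Quantitative HTS in A549 cells stably bearing an antioxidant response element-firefly luciferase construct. Inhibition of Nrf2-driven transcription was scored by luminescence after 18-24 h of compound exposure at 37 °C.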
An asterisk follows results filed as active; ? = inconclusive; nt = no result shown. The list is not random: actives were taken first. Their share in the collection is about 2.2%. Calls come from the whole dose curve; as a rule, active = well fitted curve in the direction sought with a large enough effect; inconclusive = small, poorly fitted or top-dose-only effect, or another doubt; inactive = no such curve, though single readings can be large; an effect the other way counts as inactive or inconclusive.

SMILES	Nrf2 ARE act	miR-21 reporter	B2AR arrestin	A549 viability	Nrf2 inh
COc1ccccc1OCC(=O)/C=C1/N(C)c2ccccc2C1(C)C	0%	21%	0%	-8%	?
Cc1[nH]n2c(=O)cc(-c3ccccc3Cl)nc2c1-c1ccccc1	-1%	0%	nt	-18%	18µM*
O=C1C(=Cc2cccs2)Oc2ccccc21	11µM*	nt	nt	0%	-13%
Cc1nc2c(-c3ccccc3)c(C)[nH]n2c(=O)c1Cc1ccccc1	-1%	24%	0%	-18%	?
Cc1cc[n+](C(C)C(=O)c2ccc(Cl)cc2)cc1 (centres undefined)	0%	1%	0%	-3%	?
C[C@@H]1Cc2c(O)c(O)cc(O)c2C(=O)O1	4%	4%	0%	-4%	15%
Cc1cccc(Cc2c(C)nc3c(-c4ccccc4)c(C)[nH]n3c2=O)c1	1%	?	nt	?	5.8µM*
Cc1ccc(-c2noc(-c3cccs3)n2)cc1	11µM*	-34%	0%	-5%	?
CC1=C(C(=O)OCc2ccccc2)C(c2cccc(Br)c2)NC(=O)N1 (centres undefined)	0%	0%	-2%	0%	-19%
C[C@@H](Nc1nc(Cl)nc2nc[nH]c12)c1ccccc1	nt	nt	nt	4%	?
Cc1ccccc1Cc1c(C)nc2c(-c3ccccc3)c(C)[nH]n2c1=O	-1%	?	nt	?	18µM*
COC(=O)c1cc(CSc2nc3ccccc3c(=O)n2C)oc1C	3%	-2%	0%	5%	18µM*
CCCOc1ccc(C(=O)Nc2cccnc2)cc1	4%	-52%	-2%	-5%	26%
N=C(c1cccc([N+](=O)[O-])c1)N1CCCCCC1	0%	-1%	0%	1%	6%
COc1ccccc1N1CCN(C(=O)C2CCCN(c3ncnc4c3nc3n4CCCCC3)C2)CC1 (centres undefined)	0%	2%	0%	-2%	?
O=c1oc2ccccc2cc1-c1nc(-c2cccs2)cs1	2.5µM*	-9%	-1%	22%	nt
COc1ccc(NS(=O)(=O)c2ccc3oc(SC)nc3c2)cc1	3%	7%	1%	-1%	21µM*
O=[N+]([O-])c1cccc(-c2csc(N/N=C/c3cccc(O)c3)n2)c1	24%	12%	0%	?	18µM*
Cc1nc(-c2ccc(S(=O)(=O)Nc3cc(Cl)ccc3C)cc2)co1	0%	-2%	nt	-8%	nt
O=C(CCNC(=O)c1ccc([N+](=O)[O-])cc1)Nc1ccc(Cl)c(S(=O)(=O)N2CCOCC2)c1	5%	nt	0%	2%	23µM*
Cc1cccnc1NC(=O)CNC(=O)c1cccs1	0%	nt	0%	-1%	8%
ClC(Cl)c1nnc(-c2ccccc2)c(-c2c[nH]c3ccccc23)n1	4%	-8%	0%	?	10µM*
Cc1cccc(N2CCN(C(=O)c3cc(S(=O)(=O)N4CCCC4)cn3C)CC2)c1C	-2%	25%	0%	-7%	18µM*
O=C(Cn1cnc2ccccc21)N/N=C/C(Br)=C/c1ccccc1	7.1µM*	5%	0%	-5%	-21%
Cc1ccc(S(=O)(=O)Nc2ccc3c(c2)OCCO3)cc1	2%	-3%	0%	10%	-3%
SMILES	Nrf2 ARE act	miR-21 reporter	B2AR arrestin	A549 viability	Nrf2 inh
O=[N+]([O-])c1cc2ccccc2c(O)c1O	12%	nt	nt	nt	nt
CCCN(CCC)c1nc(-c2ccccn2)nc2ccccc12	8%	?	0%	-18%	18µM*
CS(=O)(=O)c1ccc(C(=O)Nc2cc(-c3ccccc3)nn2-c2ccccc2)cc1	3%	nt	0%	-13%	15µM*
CC(=O)Nc1ccc(OCc2cccc(-c3nc4ccccc4c(=O)n3Cc3ccco3)c2)cc1	nt	nt	nt	-15%	?
Cc1ccc(CCNC(=O)CCCn2c(=O)c3ccccc3n(CC(=O)Nc3cc(Cl)ccc3C)c2=O)cc1	0%	-1%	nt	-6%	5%
CCOC(=O)N1CCC(NC(=O)C2CCCN(Cc3nc(-c4cccc(Cl)c4)oc3C)C2)CC1 (centres undefined)	1%	2%	0%	-16%	16µM*
Cc1cccc(/C=C/C(=O)c2cc(Br)ccc(=O)c2O)c1	22µM*	?	0%	?	?
CC(=O)c1c(C)nc(-c2ccccc2)nc1N	12%	-33%	-2%	0%	?
COc1ccc(OCCn2c(CCNC(=O)C3CCCCC3)nc3ccccc32)cc1	nt	nt	nt	-24%	?
COc1ccc(NC(=O)c2c(NC(=O)CCC(=O)O)sc3c2CCCCC3)cc1	0%	-8%	0%	0%	0%
O=C(N/N=C/C=C/c1ccccc1)c1cccs1	4%	-63%	0%	-4%	7%
O=C(NC1CCCc2c1cnn2-c1cc(F)cc(F)c1)c1ccncc1 (centres undefined)	-1%	4%	0%	8%	-5%
CCC(C)NC(=O)c1cn(CC)c2ccc(S(=O)(=O)N3CCc4ccccc4C3)cc2c1=O (centres undefined)	0%	14%	nt	-9%	23µM*
CCN(CC)c1ccc(C(=O)NCc2ccc3c(c2)CCN3C(=O)c2ccc(F)cc2)cc1	0%	8%	nt	-8%	nt
CN(C)c1ccc(/C=C/c2ccc3ccccc3[n+]2C)cc1	-2%	?	-1%	23µM*	15µM*
O=C(Cc1ccccc1)N/N=C/c1cccs1	3%	-17%	0%	0%	5%
O=C(CSc1nc(-c2ccccc2)[nH]c1-c1ccccc1)Nc1ccc2c(c1)OCO2	-3%	?	nt	-28%	?
O=C(N/N=C/C(Br)=C/c1ccccc1)c1ccccc1F	13µM*	-17%	3%	3%	?
COc1cccc(CN(C)C(=O)c2cccc(S(=O)(=O)N3CCN(c4ccc(F)cc4)CC3)c2)c1OC	0%	nt	0%	?	8.2µM*
CCOC(=O)c1ccc(N2C(=O)c3n[nH]c(-c4cccs4)c3C2c2ccc(C(C)C)cc2)cc1 (centres undefined)	-1%	?	nt	?	23µM*
Cc1ccc(S(=O)(=O)N2CCN(c3nc(-c4cscn4)nc4ccccc34)CC2)cc1	nt	nt	nt	-4%	-18%
COc1ccc(S(=O)(=O)c2c(Nc3c(C)cccc3C)sc(C(=O)c3ccc(F)cc3)c2N)cc1	0%	2%	nt	-11%	nt
NS(=O)(=O)c1ccc(N/N=C/c2ccc[nH]2)c([N+](=O)[O-])c1	7%	8%	-1%	-6%	8.2µM*
